According to the supplement of paper PMC11732987, “Enantioselective OTUD7B fragment discovery through chemoproteomics screening and high-throughput optimisation” (Communications Chemistry, 2025):

Experiments:
Experiment in all cases: log2 ratio of Biotin-Ahx-Ub-VS probe labelling (fragment/DMSO); higher = less target engagement (more negative = stronger competition), active = hit call of the paper (q ≤ 0.05, log2 ratio ≤ -1)
Settings in all cases: compound concentration: 200 uM; treatment time: 3 h
USP42 = target: T1, USP42 (UniProt Q9H9J4)
T1 sequence (whole entry): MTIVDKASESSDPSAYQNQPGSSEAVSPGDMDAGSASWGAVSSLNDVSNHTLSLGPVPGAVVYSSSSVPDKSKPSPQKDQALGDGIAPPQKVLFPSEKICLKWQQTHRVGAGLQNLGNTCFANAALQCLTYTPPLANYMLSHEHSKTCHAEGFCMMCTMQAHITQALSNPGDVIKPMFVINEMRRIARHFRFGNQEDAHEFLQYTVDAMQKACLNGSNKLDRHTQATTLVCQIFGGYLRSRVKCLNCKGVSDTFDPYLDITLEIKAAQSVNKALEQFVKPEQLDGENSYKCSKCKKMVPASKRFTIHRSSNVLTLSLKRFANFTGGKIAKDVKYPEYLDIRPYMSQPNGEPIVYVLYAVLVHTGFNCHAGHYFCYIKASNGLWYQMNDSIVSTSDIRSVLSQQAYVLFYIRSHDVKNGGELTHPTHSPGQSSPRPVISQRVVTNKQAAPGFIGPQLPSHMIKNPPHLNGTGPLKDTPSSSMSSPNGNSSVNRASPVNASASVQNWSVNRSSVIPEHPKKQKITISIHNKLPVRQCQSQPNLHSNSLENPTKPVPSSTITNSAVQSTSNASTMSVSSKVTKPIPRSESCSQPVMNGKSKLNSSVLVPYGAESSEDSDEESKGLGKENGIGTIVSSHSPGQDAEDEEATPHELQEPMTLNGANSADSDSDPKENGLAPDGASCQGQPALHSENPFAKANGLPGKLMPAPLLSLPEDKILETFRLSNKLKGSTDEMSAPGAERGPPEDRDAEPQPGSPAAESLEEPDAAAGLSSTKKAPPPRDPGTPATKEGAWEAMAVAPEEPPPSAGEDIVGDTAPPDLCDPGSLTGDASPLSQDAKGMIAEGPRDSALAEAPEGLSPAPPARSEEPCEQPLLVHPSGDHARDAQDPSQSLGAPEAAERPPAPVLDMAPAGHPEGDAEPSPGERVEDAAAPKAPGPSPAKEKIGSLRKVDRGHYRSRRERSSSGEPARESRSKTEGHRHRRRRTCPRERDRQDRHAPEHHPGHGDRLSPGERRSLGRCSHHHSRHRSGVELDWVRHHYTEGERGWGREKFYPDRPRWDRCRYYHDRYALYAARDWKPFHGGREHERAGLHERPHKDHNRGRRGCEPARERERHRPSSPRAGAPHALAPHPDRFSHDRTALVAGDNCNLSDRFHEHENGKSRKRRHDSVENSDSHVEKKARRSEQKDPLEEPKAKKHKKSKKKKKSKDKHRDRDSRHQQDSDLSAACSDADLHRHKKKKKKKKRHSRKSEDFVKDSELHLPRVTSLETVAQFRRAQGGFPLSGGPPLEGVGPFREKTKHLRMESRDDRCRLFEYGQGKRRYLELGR
Method in brief: (§1)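 Triplicate samples of HEK293T lysate, 495 µg each, received fragment at 200 µM or vehicle for 3 h, followed by Biotin-Ahx-Ub-VS (0.5 µM final) for 1 h. After NeutrAvidin enrichment of labelled DUBs and LysC/trypsin digestion, peptides were run by diaPASEF LC-MS/MS. The values are average log2 fragment/vehicle ratios from global-median-normalised Spectronaut label-free quantities, tested by unpaired t-test on proteins having ≥2 unique peptides.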

USP46 = USP46 (UniProt P62068)
Method in brief: as §1

USP47 = target: T2, USP47 (UniProt Q96K76)
T2 sequence (whole entry): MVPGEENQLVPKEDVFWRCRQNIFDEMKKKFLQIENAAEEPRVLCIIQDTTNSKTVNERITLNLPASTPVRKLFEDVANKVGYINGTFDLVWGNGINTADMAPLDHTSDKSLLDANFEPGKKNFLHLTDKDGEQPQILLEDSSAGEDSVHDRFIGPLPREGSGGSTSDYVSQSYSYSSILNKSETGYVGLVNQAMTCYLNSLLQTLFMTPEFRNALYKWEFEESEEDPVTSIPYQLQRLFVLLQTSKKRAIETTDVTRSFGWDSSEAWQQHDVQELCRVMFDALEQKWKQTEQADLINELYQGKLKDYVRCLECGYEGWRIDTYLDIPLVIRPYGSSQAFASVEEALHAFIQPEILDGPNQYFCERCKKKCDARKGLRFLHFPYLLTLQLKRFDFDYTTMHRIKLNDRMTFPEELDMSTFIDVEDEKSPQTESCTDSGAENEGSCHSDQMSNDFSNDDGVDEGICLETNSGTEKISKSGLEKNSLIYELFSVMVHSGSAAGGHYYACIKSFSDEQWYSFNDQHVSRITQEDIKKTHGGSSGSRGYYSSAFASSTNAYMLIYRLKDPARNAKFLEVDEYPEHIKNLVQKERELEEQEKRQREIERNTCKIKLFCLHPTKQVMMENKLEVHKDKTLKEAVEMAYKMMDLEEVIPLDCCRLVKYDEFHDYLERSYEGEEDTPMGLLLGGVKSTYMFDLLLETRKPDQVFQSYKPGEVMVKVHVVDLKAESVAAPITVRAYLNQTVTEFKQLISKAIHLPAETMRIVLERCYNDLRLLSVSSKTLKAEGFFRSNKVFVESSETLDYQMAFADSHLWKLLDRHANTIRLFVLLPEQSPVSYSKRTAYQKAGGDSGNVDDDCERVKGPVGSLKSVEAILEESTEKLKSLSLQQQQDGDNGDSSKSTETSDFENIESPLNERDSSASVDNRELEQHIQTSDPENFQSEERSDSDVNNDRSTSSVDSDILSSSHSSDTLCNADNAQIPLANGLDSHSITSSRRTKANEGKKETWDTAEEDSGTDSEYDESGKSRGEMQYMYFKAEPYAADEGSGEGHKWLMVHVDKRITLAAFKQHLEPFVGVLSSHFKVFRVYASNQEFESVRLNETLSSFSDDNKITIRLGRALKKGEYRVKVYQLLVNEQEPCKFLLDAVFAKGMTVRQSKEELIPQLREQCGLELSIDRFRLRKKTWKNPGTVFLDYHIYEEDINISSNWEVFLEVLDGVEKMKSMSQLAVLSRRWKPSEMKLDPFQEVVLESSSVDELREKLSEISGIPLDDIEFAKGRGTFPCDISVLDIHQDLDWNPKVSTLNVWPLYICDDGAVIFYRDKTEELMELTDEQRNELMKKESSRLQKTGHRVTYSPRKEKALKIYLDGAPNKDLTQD
Method in brief: as §1

USP48 = target: T3, USP48 (UniProt Q86UV5)
T3 sequence (whole entry): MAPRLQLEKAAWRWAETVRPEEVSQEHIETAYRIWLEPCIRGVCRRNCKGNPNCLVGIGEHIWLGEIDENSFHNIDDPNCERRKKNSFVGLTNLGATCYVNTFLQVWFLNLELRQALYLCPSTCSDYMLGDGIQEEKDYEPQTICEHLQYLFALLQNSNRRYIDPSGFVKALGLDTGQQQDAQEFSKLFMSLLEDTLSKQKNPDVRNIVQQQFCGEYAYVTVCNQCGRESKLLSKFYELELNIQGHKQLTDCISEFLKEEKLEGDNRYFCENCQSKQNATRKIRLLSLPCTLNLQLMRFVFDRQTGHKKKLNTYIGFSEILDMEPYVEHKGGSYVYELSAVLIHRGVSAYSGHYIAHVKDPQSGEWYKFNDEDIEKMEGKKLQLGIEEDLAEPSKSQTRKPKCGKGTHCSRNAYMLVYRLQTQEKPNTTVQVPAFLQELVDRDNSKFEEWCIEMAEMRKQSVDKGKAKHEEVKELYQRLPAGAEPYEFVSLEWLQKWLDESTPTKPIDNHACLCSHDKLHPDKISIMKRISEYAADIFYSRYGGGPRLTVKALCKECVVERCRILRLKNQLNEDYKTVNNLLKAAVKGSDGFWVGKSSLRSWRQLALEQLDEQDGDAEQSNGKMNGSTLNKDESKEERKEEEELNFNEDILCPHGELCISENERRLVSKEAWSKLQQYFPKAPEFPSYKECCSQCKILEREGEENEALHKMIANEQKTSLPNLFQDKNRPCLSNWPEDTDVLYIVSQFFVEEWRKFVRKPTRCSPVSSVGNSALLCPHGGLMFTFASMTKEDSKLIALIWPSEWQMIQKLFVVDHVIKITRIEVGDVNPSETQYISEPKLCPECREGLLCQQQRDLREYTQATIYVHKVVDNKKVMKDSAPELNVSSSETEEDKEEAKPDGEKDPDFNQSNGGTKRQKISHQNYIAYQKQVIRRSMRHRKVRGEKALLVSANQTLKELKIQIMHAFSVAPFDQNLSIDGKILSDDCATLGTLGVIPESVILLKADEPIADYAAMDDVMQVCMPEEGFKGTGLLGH
Method in brief: as §1

USP5 = target: T4, USP5 (UniProt P45974)
T4 sequence (whole entry): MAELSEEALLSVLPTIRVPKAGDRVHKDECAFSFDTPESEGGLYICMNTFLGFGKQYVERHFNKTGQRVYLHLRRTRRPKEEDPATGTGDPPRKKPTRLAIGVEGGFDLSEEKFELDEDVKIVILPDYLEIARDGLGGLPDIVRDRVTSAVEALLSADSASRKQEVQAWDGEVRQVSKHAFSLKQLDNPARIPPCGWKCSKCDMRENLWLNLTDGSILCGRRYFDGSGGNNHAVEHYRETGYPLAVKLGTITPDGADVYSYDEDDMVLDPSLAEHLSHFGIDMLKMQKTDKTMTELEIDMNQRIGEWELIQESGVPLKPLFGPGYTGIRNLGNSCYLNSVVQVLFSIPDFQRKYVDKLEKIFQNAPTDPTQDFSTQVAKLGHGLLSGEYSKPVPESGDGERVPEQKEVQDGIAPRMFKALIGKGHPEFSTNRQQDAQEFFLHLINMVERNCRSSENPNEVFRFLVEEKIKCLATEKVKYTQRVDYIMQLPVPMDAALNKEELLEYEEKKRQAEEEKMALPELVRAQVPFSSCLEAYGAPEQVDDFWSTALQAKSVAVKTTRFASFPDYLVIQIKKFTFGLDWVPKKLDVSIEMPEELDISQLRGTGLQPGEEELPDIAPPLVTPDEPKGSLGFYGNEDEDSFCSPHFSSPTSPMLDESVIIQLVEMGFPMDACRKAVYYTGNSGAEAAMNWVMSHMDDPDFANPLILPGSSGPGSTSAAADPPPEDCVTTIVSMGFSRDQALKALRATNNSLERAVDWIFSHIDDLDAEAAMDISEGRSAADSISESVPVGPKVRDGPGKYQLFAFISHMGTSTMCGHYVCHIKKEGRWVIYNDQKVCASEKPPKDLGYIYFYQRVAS
Method in brief: as §1

USP54 = USP54 (UniProt Q70EL1)
Method in brief: as §1

USP7 = USP7 (UniProt Q93009)
Method in brief: as §1

USP8 = target: T5, USP8 (UniProt P40818)
T5 sequence (whole entry): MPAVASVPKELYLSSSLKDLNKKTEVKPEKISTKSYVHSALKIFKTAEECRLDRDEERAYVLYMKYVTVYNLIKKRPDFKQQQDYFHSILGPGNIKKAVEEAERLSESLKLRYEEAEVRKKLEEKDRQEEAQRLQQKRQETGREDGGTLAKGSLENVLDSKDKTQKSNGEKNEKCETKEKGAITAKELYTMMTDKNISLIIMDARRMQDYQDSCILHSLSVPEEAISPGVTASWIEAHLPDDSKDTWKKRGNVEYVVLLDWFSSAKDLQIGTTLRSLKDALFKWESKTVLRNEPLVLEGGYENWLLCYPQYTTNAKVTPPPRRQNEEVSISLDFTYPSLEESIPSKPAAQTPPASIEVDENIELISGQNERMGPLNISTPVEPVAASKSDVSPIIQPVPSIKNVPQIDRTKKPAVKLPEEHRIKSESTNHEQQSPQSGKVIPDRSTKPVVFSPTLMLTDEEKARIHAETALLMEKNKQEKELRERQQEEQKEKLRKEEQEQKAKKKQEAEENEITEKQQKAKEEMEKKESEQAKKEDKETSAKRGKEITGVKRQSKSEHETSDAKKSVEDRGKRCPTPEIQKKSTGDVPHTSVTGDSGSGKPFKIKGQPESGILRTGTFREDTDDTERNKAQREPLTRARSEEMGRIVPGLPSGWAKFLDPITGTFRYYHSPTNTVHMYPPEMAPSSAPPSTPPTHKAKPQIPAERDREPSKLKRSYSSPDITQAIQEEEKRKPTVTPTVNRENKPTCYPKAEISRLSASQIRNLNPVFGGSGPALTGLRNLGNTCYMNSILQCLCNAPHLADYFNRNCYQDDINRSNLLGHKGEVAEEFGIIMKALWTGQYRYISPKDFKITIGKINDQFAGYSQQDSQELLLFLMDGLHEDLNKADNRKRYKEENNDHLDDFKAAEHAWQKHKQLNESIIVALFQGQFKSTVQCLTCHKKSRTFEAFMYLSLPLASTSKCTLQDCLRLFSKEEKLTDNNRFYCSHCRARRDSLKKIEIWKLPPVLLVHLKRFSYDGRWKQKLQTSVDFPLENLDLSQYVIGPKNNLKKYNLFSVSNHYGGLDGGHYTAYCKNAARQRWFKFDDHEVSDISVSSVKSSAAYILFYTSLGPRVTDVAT
Method in brief: as §1

USP9X = USP9X (UniProt Q93008)
Method in brief: as §1

UniProt O00487 = target: UniProt O00487
Method in brief: as §1

Measured: log2 ratio of Biotin-Ahx-Ub-VS probe labelling

USP7, sequence (Q93009 whole entry, looked up): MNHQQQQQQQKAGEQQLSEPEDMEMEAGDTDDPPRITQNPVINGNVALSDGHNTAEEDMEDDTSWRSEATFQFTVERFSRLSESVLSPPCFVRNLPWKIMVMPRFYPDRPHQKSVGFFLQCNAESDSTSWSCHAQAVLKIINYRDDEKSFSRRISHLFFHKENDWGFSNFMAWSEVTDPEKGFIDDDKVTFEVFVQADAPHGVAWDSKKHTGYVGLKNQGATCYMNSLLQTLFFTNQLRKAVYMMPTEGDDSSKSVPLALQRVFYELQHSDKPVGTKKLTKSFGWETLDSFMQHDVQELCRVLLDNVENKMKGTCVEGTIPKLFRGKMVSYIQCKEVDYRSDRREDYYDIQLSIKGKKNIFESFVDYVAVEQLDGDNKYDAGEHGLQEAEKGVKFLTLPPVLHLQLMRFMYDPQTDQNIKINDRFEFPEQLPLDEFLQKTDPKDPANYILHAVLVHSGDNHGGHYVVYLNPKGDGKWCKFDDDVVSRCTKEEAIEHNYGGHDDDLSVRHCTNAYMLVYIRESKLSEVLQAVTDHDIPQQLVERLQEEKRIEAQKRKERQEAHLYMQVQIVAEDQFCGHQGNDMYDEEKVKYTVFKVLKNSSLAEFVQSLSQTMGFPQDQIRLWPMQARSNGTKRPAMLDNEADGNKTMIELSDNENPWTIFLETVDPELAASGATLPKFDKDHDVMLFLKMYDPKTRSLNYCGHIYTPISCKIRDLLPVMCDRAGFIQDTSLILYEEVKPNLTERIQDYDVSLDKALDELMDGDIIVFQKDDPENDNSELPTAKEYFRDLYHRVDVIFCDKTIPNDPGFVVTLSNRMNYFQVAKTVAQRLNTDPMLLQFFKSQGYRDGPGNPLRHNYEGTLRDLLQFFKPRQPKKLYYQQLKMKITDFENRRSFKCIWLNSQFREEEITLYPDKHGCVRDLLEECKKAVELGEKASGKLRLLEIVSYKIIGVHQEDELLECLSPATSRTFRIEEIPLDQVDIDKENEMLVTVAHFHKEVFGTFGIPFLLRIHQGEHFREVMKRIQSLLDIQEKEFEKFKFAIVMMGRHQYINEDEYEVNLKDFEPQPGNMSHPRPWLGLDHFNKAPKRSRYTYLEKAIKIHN
USP9X, sequence (Q93008 whole entry): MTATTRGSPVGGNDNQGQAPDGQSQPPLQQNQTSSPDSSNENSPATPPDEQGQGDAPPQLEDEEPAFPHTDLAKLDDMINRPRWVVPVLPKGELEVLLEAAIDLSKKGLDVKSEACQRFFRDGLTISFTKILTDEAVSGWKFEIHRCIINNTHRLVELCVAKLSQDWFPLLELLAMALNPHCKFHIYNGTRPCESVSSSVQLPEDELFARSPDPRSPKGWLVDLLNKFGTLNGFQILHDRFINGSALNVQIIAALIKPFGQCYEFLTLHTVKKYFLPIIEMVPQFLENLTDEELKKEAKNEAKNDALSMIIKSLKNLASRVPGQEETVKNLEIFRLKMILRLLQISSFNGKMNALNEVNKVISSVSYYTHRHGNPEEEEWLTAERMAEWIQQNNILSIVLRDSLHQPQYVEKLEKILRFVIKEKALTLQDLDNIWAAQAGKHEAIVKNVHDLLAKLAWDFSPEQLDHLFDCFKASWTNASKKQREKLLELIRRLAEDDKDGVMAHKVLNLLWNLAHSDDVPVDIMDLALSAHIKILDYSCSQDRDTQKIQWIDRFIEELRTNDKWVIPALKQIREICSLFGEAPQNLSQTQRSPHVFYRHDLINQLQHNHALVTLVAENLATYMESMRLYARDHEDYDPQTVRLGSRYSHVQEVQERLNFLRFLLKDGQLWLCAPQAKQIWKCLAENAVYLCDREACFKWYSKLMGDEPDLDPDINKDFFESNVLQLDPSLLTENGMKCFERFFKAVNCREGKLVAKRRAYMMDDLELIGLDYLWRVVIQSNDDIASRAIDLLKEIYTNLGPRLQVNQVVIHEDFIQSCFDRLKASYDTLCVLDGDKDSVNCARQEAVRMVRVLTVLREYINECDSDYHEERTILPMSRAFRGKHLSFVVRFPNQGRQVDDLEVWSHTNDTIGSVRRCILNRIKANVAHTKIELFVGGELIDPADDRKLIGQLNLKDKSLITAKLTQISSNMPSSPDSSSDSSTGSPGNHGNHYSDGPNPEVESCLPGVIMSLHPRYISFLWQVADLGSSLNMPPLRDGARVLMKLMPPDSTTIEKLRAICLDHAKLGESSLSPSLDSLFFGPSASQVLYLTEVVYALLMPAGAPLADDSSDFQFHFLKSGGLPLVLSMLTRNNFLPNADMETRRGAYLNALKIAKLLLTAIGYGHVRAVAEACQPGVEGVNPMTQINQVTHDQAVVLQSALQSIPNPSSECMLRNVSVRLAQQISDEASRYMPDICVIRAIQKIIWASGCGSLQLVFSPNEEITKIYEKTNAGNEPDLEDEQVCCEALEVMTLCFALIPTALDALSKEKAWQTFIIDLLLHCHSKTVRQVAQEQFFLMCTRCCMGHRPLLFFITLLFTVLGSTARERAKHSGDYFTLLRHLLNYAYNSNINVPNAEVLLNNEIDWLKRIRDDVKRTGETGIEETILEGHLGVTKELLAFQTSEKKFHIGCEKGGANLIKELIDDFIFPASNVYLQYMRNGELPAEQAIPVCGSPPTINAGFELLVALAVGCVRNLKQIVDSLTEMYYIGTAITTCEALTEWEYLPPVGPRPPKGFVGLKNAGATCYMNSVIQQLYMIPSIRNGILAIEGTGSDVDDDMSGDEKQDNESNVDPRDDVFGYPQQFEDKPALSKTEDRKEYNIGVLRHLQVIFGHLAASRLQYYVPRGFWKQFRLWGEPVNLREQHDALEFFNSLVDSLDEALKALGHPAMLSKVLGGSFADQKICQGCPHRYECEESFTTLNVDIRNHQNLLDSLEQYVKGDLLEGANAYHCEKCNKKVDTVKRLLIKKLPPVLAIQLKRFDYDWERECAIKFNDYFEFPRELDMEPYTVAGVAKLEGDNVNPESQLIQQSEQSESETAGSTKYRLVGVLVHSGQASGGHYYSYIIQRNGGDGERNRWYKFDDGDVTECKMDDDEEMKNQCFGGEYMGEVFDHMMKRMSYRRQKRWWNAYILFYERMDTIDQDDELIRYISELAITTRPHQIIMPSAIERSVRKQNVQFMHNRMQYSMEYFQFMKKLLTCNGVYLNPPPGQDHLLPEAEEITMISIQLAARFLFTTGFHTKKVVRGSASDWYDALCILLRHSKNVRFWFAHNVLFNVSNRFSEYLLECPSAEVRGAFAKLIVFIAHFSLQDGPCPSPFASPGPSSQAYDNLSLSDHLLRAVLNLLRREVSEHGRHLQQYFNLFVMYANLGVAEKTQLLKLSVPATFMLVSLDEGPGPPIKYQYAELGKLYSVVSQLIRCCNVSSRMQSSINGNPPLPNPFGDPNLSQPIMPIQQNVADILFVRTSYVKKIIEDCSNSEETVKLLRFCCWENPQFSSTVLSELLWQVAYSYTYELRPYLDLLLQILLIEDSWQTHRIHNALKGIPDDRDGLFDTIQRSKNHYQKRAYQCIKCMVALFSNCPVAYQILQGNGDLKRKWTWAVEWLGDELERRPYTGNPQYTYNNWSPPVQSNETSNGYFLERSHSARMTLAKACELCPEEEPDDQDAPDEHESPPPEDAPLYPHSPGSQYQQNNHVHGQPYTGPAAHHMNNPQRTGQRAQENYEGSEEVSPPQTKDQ
USP46, sequence (P62068 whole entry): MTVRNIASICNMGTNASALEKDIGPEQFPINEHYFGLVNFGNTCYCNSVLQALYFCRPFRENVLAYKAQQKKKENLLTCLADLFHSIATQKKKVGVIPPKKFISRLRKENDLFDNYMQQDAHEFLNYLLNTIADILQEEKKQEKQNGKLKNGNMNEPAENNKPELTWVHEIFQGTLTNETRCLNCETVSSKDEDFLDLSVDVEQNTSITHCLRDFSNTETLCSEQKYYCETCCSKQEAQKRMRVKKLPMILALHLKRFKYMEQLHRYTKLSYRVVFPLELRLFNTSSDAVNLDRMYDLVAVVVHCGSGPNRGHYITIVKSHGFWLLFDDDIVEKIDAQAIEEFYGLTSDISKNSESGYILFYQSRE
UniProt O00487, sequence (O00487 whole entry): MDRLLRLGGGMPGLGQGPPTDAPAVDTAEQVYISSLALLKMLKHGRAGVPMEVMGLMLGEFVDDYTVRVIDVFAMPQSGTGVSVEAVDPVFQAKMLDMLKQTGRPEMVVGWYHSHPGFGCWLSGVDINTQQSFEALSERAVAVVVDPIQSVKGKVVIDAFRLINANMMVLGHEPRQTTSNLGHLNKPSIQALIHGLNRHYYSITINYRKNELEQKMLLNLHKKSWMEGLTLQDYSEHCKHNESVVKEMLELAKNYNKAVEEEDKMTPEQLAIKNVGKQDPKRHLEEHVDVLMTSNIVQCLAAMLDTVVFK

O=C(CCl)N(C1=CCCCC1)C1CC1
inactive: USP42 0.331 | USP46 -0.1 | USP47 -0.571 | USP48 -0.64 | USP5 0.124 | USP54 0.551 | USP7 -0.612 | USP8 -0.00831 | USP9X -0.0905 | UniProt O00487 -0.232
